Screening data deposited in PubChem BioAssay by National Center for Advancing Translational Sciences (NCATS).
SW480 rerep – DNA re-replication induction in SW480 cells; SW480 DNA re-replication, Hoechst DNA content imaging, 48 h; Potency, µM (doses to about 46.1 µM), for inactives: at the highest dose re-replication activation, most hits filed as activators; actives 1.8% (n = 340,000); AID 624297; note: % of control where 0% means no effect; nearly all actives have a fitted effect of over 55% in size
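Per well, 250 cells were exposed to pinned compound for 48 hr. Nuclear DNA was visualised with Hoechst (40 min, 37 C) and total object intensity recorded by fluorescence scanning.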
MCF10A rereplic – induces DNA re-replication in MCF 10a normal breast cells. MCF 10A DNA re-replication, Hoechst nuclear intensity, 48 h. Potency, µM (doses to about 46.1 µM), without a hit: at the highest dose activity, positive = re-replication, most hits filed as activators. actives 2.9% (n = 350,000). AID 624296; note: % of control where 0% means no effect; nearly all actives have a fitted effect of over 50% in size
a7 integrin act – activates integrin-mediated alleviation for muscular dystrophy; actives 0.064% (n = 350,000); Potency, µM (titrated, usually from 38.3 µM), inactives show top-dose activation, usual class: activators; alpha7betagal myoblasts, beta-gal FDG fluorescence, 48 h; AID 624291;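 note: 100% = response of the positive control SU9516; nearly all actives have a fitted effect of over 60% in size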
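alpha7betagal+/- myoblasts (passage 13, 250/well) treated 48 h at 37C with compounds at 1:260 dilution of DMSO stock. Lysed, then beta-galactosidase activity read as FDG fluorescence (ex 480/em 540) after 30 min, with pre-read for autofluorescence.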
Mito fusion yeast – mitochondrial division inhibition or fusion activation; S. cerevisiae fusion-defective mutant growth rescue, CellTiterGlo 48 h; Potency, µM (top dose mostly 46.1 µM), inactives show at the highest dose growth rescue (activation), actives largely listed as activators; actives 0.23% (n = 320,000); AID 485298; note: % of control where 0% means no effect; nearly all actives have a fitted effect of over 45% in size
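Yeast fusion mutant, YPEG (non-fermentable carbon), compound, 48 h at 37C non-permissive; CellTiterGlo added, 10 min RT, luminescence read. Rescued growth = division inhibition.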
A-T KAP1 phos – potential ataxia-telangiectasia treatment. F2112 A-T fibroblasts, KAP-1 phosphorylation AlphaLISA; neocarzinostatin DNA damage 30 min before lysis. Potency, µM (top dose mostly 57.5 µM), for the others: at the highest dose activation, hits mostly activators. actives 0.19% (n = 320,000); note: % of control where 0% means no effect; nearly all actives have a fitted effect of over 45% in size
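hTERT-immortalized A-T patient fibroblasts (F2112), 500 cells/well in OPTI-MEM, 1% FBS, got compounds for 60 min, then NCS for 30 min at 37C. Lysates were then assayed for phospho-KAP-1 by AlphaLISA (anti-pKAP1 donor, anti-KAP1 acceptor beads), 6 hr at 25C.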
Active calls of the source: *; ? = inconclusive; · = not tested or not shown; [ ] = remark or other dose. Only some compounds are listed: those with a hit (about 4.2% of all), similar ones and a draw of the others. Calls come from the whole dose curve; as a rule, active = well fitted activation curve with a large enough effect; inconclusive = small, poorly fitted or top-dose-only effect; inactive = no such curve, though single readings can be large or run the other way. Potency is the fitted concentration of half-maximal effect.

SMILES | SW480 rerep | MCF10A rereplic | a7 integrin act | Mito fusion yeast | A-T KAP1 phos
COc1cc(/C=C/C(=O)c2ccc3c(c2)OCO3)cc(Cl)c1O | ? | 9.2µM* | 0% | -4% | 0%
CCCc1nn(C)c(C(=O)Nc2ccc(C(C)(C)C)cc2)c1Cl | ? | ? | -17% | 10% | 35µM*
Cc1c(C(=O)N/N=C/c2cccnc2)sc(=S)n1C | ? | 17% | 13% | -1% | 1%
COc1ccc(OC)c(CN2CCN(CCc3ccccc3)C(CCO)C2)c1 (stereo not drawn) | -13% | 1% | 0% | 3% | 4%
CCC1=Nc2cc(C(=O)NCC3CCCO3)ccc2Sc2ccc(Br)cc21 (stereo not drawn) | 10µM* | ? | -26% | 5% | -8%
O=C(C=NNc1ccccc1)c1ccccc1 | -18% | -4% | -22% | · | ·
CCCCn1c(N)c(N(Cc2ccccc2OC)C(=O)c2ccc([N+](=O)[O-])s2)c(=O)[nH]c1=O | 21µM* | ? | -24% | -1% | 3%
COc1cc(-c2nccc3cc4c(cc23)OCO4)cc(OC)c1OC | 5.8µM* | 15µM* | -41% | · | ·
O=C(O)c1cccc(N2C(=O)C=CC2=O)c1 | · | · | 12% | · | ·
O=C(CN1CCN(S(=O)(=O)c2ccccc2)CC1)NCCc1ccccc1 | ? | 0% | -31% | -2% | 2%
Cc1n[nH]c(C)c1CCc1nc2c3ccccc3nc(SCC(N)=O)n2n1 | -6% | 20% | 24% | -5% | ·
Cc1ccc(S(=O)(=O)NC(=O)NC2CCCCCCC2)cc1 | -1% | -5% | · | · | ·
CC(NC(=O)c1ccc(F)cc1)C(=O)NC1=NCCS1 (stereo not drawn) | 6.5µM* | 3% | 1% | ? | -6%
CC(C)(C)NC(=O)CSc1nc(Cc2ccccc2)nc2ccccc12 | 2% | 0.65µM* | -31% | -5% | 5%
C/C(=N\NC(=O)c1c(C)nc2ccccn12)c1ccc(C(C)(C)C)cc1 | ? | 18µM* | -58% | -1% | -1%
OC1CCN(C(=S)Nc2ccc(Oc3ccccc3)cc2)CC1 | -12% | 15% | -7% | -3% | -1%
Cc1ccc(/C=C2/NC(=O)N(c3ccccc3)C2=O)o1 | 1% | 14% | 18% | 1% | 1%
O=C(c1ccccc1N(Cc1ccccc1)S(=O)(=O)c1ccccc1)N1CCOCC1 | 4% | 9% | ? | 0% | 16%
COc1cc(/C=C2\CCC(C3CCCC3)C2=O)cc(OC)c1OC (stereo not drawn) | -5% | 22% | -10% | -9% | 9%
O=C(Nc1ccccc1NC(=O)NC1CCCCC1)NC1CCCCC1 | ? | 3.7µM* | -14%[7.66 µM] | -3% | 0%
CCC(C)C(=O)OC1CC(O)C=C2C=CC(C)C(CCC(O)CC(O)CC(=O)O)C21 (stereo not drawn) | 9% | 16% | · | · | ·
Cc1ccc(Cn2c(=N)n(CC(O)COc3ccccc3)c3ccccc32)cc1 (stereo not drawn) | ? | 12% | -2% | -19% | -3%
NC(=O)c1cccc2ccccc12 | 3% | 8% | 37% | -2% | -1%
COc1cccc(C(=O)/C=C/Nc2cc(C)ccc2O)c1 | 18µM* | 100% | -36%[7.66 µM] | 3% | 2%
CC1=C(C(=O)N2CCOCC2)CC(CC(=O)NC2CCCCC2)C(=O)N1Cc1ccc(F)cc1 (stereo not drawn) | · | · | -24% | · | ·
SMILES | SW480 rerep | MCF10A rereplic | a7 integrin act | Mito fusion yeast | A-T KAP1 phos
COC(=O)c1cccc(C(=O)N2CCCC(C(=O)c3cc(F)ccc3F)C2)c1 (stereo not drawn) | 3% | 3% | -18% | 7% | 5%
CCN(CC)c1ccc(/C=N/NC(=O)c2ccco2)c(O)c1 | 1.5µM* | 21µM* | -3% | 1% | 1%
CCc1ccc2oc(C(=O)N3CCN(c4ccccc4OC)CC3)cc(=O)c2c1 | ? | 12µM* | -18% | 16% | -2%
COC(=O)c1sc(N2C(=O)C(O)=C(C(=O)c3ccc(C)o3)C2c2cccs2)nc1C (stereo not drawn) | ? | 18µM* | 0% | 0% | -9%
O=[N+]([O-])c1ccc(O)c(C2=NNC(c3ccccc3F)C2)c1 (stereo not drawn) | -6% | 3.7µM* | -56% | 6% | -11%
COc1ccc(C(CNC(=O)CCNS(=O)(=O)c2ccc(C)cc2)N2CCOCC2)cc1 (stereo not drawn) | 5.2µM* | 12% | -4% | -3% | 0%
